The whole screen tested about 66,000 compounds, of which about 960 (1.5%) showed an effect of 50% or more. Only a selection was taken, and strong results are over-represented in it overall.

The subject of this assay is Trypanosoma brucei. Nature of the assay: Trypanosoma brucei 72 hour study. It is filed as functional, organism-based. More on the design: scale not given: in the data most compounds retested in dose-response had high values.

For `CN(C)C1CCC2(CCN(Cc3nccn3C)CC2)c2ccccc21.O=C(O)C(F)(F)F.O=C(O)C(F)(F)F` (stereo unspecified), the “Percent Effect” value (30.3 µM, […]) is given as -42.21%.
As to `CNCC(=O)N1CC(c2cc(Nc3ncccn3)nc(C)n2)C1.Cl`, for the setting “30 µM, 30.03 µM”, the “Percent Effect” value is reported as -14.51%.
With `Cn1cnnc1C1CCCN(C(=O)c2cc(-c3ccccc3)on2)C1` (stereo unspecified), the “Percent Effect” value (30 µM, 30.03 µM) was -25.06%.
`CCN(CC)CCCNCc1cc2cc(C)cc(C)c2[nH]c1=O`: where the note is “30.3 µM, […]”, the “Percent Effect” value is 66.62%.
For `CCN(CC)CCCNCc1cc2cccc(C)c2[nH]c1=O`, where the note is “30.3 µM, […]”, the “Percent Effect” value was -3.275%.
`CCN(CC)CCCNCc1cc2cc(C)ccc2[nH]c1=O`: the “Percent Effect” value (30.3 µM, […]) is recorded as -2.792%.
`Cc1cc(C(=O)NCCN2CCCCC2C)nn1C(C)(C)C` (stereo unspecified): the “Percent Effect” value (30 µM, 30.03 µM) is given as -37.93%.
Regarding `Cl.O=C(Nc1cccc(CNCc2ccsc2)c1)C1CC1`, for the setting “10 µM”, the “Percent Effect” value is -60.42%.
In the case of `COCc1cc(NCCCSc2nnc(C)s2)ncn1`, where the note is “30 µM, 30.03 µM”, the “Percent Effect” value came out at 0.4948%.
`CNC(=O)CC1CC2(CCN(CC3CC3)CC2)Oc2ccccc21.O=C(O)C(F)(F)F` (stereo unspecified): the “Percent Effect” value (30.3 µM, […]) is -8.019%.
Still for that read-out and setting: to `CO[C@H]1CNC[C@@H]1NC(=O)CCc1nc(-c2ccccc2)no1` belongs 14.68%; to `CCO[C@H]1COC[C@@H]1NC(=O)CCc1nc(-c2ccccc2)no1`, -3.299%; to `O=C(CCc1nc(-c2ccccc2)no1)N[C@H]1COC[C@@H]1N1CCCC1`, 62.68%.
On to `COCCN1C(=O)[C@H]2CC[C@@H]1CN(S(=O)(=O)c1ccc(OC)cc1)C2`, for which, under “30.3 µM, […]”, the “Percent Effect” value is listed as -80.52%.
Turning to `COc1cc2nc(NCCN3CCNC3=O)cc(C)c2cc1OC`, the “Percent Effect” value (30 µM, 30.03 µM) worked out at 57.38%.
With `Cc1cc(NCCN2CCNC2=O)nc2cc3c(cc12)CCC3`, the “Percent Effect” value (30 µM, 30.03 µM) came out at 101.3%.
With `COc1cc(OC)c2nc(NCCN3CCNC3=O)cc(C)c2c1`, the “Percent Effect” value (30 µM, 30.03 µM) is 22.56%.
In the case of `Cc1cc(NCCNS(C)(=O)=O)nc2cc3c(cc12)CCC3`, the “Percent Effect” value (30 µM, 30.03 µM) was 12.23%.
Take `Cc1cc(NCCS(C)(=O)=O)nc2cc3c(cc12)CCC3`: the “Percent Effect” value (30 µM, 30.03 µM) is 3.514%.
Still for that read-out and setting: as for `COc1cc2nc(NCCNS(C)(=O)=O)cc(C)c2cc1OC`, the figure is 21.73%.
In the case of `Cc1cc(C(=O)N2CCn3cc(CN4CCOCC4)nc3C2)no1.O=C(O)C(F)(F)F`, the “Percent Effect” value (30.3 µM, […]) is reported as -304.6%.
With `CN1CC(=O)N(c2ccsc2)CC12CCN(C(=O)CC1CCCC1)C2.O=C(O)C(F)(F)F` (stereo unspecified), under “30 µM, 30.03 µM”, the “Percent Effect” value turned out to be 8.203%.
In the case of `O=C(C[C@@H]1COC[C@H]2CN(C3CCCC3)C[C@@H]12)NCc1cccnc1.O=C(O)C(F)(F)F.O=C(O)C(F)(F)F`, under “30.3 µM, […]”, the “Percent Effect” value turned out to be 5.505%.
With `Cc1noc(CN2CCC(Cc3ccc(F)cc3)CC2)n1`, the “Percent Effect” value (30.3 µM, […]) is reported as -2.984%.
In the case of `CN(C)C(=O)N1C[C@@H]2CC[C@H](C1)N(Cc1nnc(C3CC3)o1)C2`, where the note is “30 µM, 30.03 µM”, the “Percent Effect” value is recorded as -29.28%.
Consider `CCCNCc1ccc(-c2cc(N)nc3[nH]ccc23)cc1`, for which the “Percent Effect” value (30.3 µM, […]) was 58.31%.
On to `Cc1cnccc1-c1cc(NCCO)nc2[nH]ccc12`, for which the “Percent Effect” value (30 µM, 30.03 µM) was -32%.
On to `CCCNCc1ccc(-c2ccnc3[nH]ccc23)cc1`, for which the “Percent Effect” value (30.3 µM, […]) came to 63.66%.
For the compound `Nc1cc(-c2cc(O)cc(C(=O)O)c2)c2cc[nH]c2n1`, the “Percent Effect” value (30 µM, 30.03 µM) is on record as -9.984%.
`CCNCCOc1ccc(-c2cc(N)nc3[nH]ccc23)cc1`: for the setting “30.3 µM, […]”, the “Percent Effect” value was 21.45%.
`CNc1cc(-c2ccc(COCCN)cc2)c2cc[nH]c2n1`: the “Percent Effect” value (30 µM, 30.03 µM) is -16.28%.

Source of the values: ChEMBL document CHEMBL3988442, “University of Dundee, Small-Polar-MMV Screening Library” (2021).
